High-throughput results as filed in PubChem.
D2 PAM-1: HTS Assay for Positive Allosteric Modulators of the Human D2 Dopamine Receptor: Primary Screen for Potentiators; D(2) dopamine receptor (Homo sapiens), P14416; HEK293 T-REx D2, calcium flux, EC20 dopamine potentiation; potentiation, % at 10 µM; actives 0.34% (n = 340,000); AID 485347, 2010;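 active = potentiation over 3 SD above the plate norm, cut at about 30% in these data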; note: 0% is about no effect
Target sequence (P14416 whole entry, looked up): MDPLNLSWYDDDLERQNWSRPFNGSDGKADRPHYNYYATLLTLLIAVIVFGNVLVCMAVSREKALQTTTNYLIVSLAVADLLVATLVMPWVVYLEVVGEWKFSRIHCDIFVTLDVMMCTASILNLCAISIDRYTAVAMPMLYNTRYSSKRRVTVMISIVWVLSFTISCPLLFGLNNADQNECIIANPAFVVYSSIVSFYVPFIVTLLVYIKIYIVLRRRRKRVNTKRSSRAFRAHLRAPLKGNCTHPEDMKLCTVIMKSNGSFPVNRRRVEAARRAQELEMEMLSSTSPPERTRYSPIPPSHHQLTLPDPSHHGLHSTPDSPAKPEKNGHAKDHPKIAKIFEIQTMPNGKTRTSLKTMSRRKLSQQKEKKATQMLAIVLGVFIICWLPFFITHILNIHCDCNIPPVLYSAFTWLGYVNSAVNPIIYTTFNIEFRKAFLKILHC
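Potentiation of an EC20 dopamine calcium response is measured in a force-coupled, tetracycline-inducible Hek293 Trex D2 line. Compound-only kinetic reads over 180 s flag agonists before dopamine addition.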
D2 ag-1: HTS Assay for Allosteric Agonists of the Human D2 Dopamine Receptor: Primary Screen for Agonists; D(2) dopamine receptor (Homo sapiens), P14416; HEK293 T-REx D2 cells, calcium flux agonist mode; activation, % at 2 µM; actives 0.53% (n = 340,000);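 active = activation over 3 SD above normal in the single-dose calcium agonist read, cut at about 30% in these data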; note: 0% is about no effect
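Agonism scored from kinetic calcium signal (1 read/sec, 180 s) following compound pin transfer, after a 10 s baseline. Cells: HEK293 Trex line expressing inducible D2 receptor coupled to calcium, dye-loaded after overnight culture at 30 C.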
D2 ag-2: Beta-Arrestin HTS for Positive Allosteric Modulators of the Human D2 Dopamine Receptor: Agonists | D(2) dopamine receptor (Homo sapiens), P14416 | DiscoveRx PathHunter D2 beta-arrestin, luminescence, 90 min; 100% = 57 uM dopamine signal | activation, % (no concentration beside the values) | actives 0.084% (n = 360,000) | AID 624465, 2012; in the data active = activation above about 40%; inconclusive = between about 15% and that limit
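DiscoveRx PathHunter D2 beta-arrestin cells (2,100/well) attached overnight, then compound-stimulated 90 min at 37 C in HBSS/10 mM HEPES/0.1% Tween-20 buffer; beta-galactosidase complementation read by luminescence after 1 h at ambient temperature. Dopamine 57 uM final (EC100) as control.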
D2 PAM-2: Beta-Arrestin HTS for Positive Allosteric Modulators of the Human D2 Dopamine Receptor: Potentiators | D(2) dopamine receptor (Homo sapiens), P14416 | DiscoveRx D2 beta-arrestin cells, luminescence, 90 min; 100% = 57 uM dopamine signal | potentiation, % (concentration not given with the values) | actives 0.23% (n = 360,000) | AID 624464, 2012; in the data active = potentiation above about 50%; inconclusive = mostly about 30% to 49%
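D2 cells co-treated with compound plus 50 nM dopamine (EC20) for 90 min at 37 deg C to detect potentiation. Beta-arrestin recruitment was read as enzyme-fragment luminescence after 1 h at ambient temperature. Full response was set by 57 uM dopamine.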
D2 antag: HTS Assay for Allosteric Antagonists of the Human D2 Dopamine Receptor: Primary Screen for Antagonists | D(2) dopamine receptor (Homo sapiens), P14416 | HEK293 TREx D2 cells, calcium flux, dopamine EC80 | inhibition, % at 10 µM | actives 2% (n = 340,000); in the data active = inhibition above about 30%; inactive = below that, where a call was filed; note: 0% is about no effect
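Cells plated overnight at 30 C with tetracycline; no-wash calcium dye, 30–90 min RT; 10 s baseline; compound pinned; 180 s read; EC80 dopamine added; another 180 s read.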
Active calls of the source: *; ? = inconclusive; . = no result given. Only some compounds are listed: those with a hit (about 2.4% of all), similar ones and a draw of the others.

SMILES	D2 PAM-1	D2 ag-1	D2 ag-2	D2 PAM-2	D2 antag
COc1cccc(O)c1CN1CCCC(C(=O)c2cccc(C(F)(F)F)c2)C1 (stereo unspecified)	-23	1	-1	-14	49*
CCOC(=O)N1CCC(NCCNC(=O)c2ccc(F)c(F)c2)CC1	-16	20	2	-23	59*
CCNC(=S)N(CCc1c(C)[nH]c2ccc(C)cc12)Cc1cc(OC)c(OC)c(OC)c1	7	1	-5	-9	-14
COc1ccccc1N1CCN(C2CCCN(C(=O)c3csc(C)n3)C2)CC1 (stereo unspecified)	10	0	-6	-30	3
Cc1ccc(C2C=C(c3ccc(F)cc3)Nc3nc(CCCO)nn32)cc1 (stereo unspecified)	9	.	.	.	.
COc1ccc(NC(=O)C2(C)Cc3c(-c4cccc(C(N)=O)c4)ccnc3O2)cn1 (stereo unspecified)	.	.	13	-10	.
COC(=O)C1=C(C(=O)OC)N2C=CC=CC2(C)C(C(=O)OC)=C1C(=O)OC (stereo unspecified)	-1	-2	-3	-9	32*
Cc1ccc(NC(=O)Cc2nnc(SCC(=O)NC3CCCC3)n2C)cc1C	19	-1	-5	-6	31*
CN(Cc1nc(-c2ccccc2)no1)C(=O)c1ccc2c(c1)OCO2	-13	0	4	-15	-14
CCCN(C(=O)c1cc2c(s1)-c1ccccc1SC2)c1ccccc1F	8	1	.	.	.
FC(F)(F)c1ccccc1NC(=S)N1CCCC1	-1	0	-3	-4	8
CCOC(=O)C(C)(C)Sc1nc2c(cnn2-c2ccc(C)cc2)c(=O)[nH]1	-11	-1	-1	1	48*
CCN(C(=S)Nc1cccc2ccccc12)c1ccccc1	.	.	-7	-24	.
CCN(CC)CCOc1nnc(-c2ccc(C)cc2)c2ccccc12	6	0	-4	-12	36*
CC(C)(CN1CCN(Cc2ccccc2)CC1)NS(=O)(=O)c1ccccc1	-29	0	-1	-22	41*
Cc1ccc(Cn2ncc3c(N4CCN(c5ccc(C)cc5)CC4)ncnc32)cc1	10	-1	-1	13	0
COc1ccc(-c2c3c(=O)n(C)c(=O)n(C)c3c3n2-c2ccccc2NC3c2ccco2)cc1 (stereo unspecified)	-4	1	.	.	.
CC(C)OCCCNC(=O)c1ccc(CN2CCc3ccccc3C2)cc1	-21	0	-6	-25	44*
COC(CNS(=O)(=O)c1ccc(Cl)cc1)c1ccccc1 (stereo unspecified)	-11	-2	3	-5	4
CCOc1ccccc1NC(=O)Cn1nc2c3cc(F)ccc3n(Cc3cccc(C)c3)cc-2c1=O	4	-2	.	.	.
CC1Oc2ccccc2C=C1/C=C1/SC(N2CCOCC2)=NC1=O (stereo unspecified)	36*	0	-1	-1	-8
CCc1ccc(CNc2ncnc3onc(-c4ccc(Cl)cc4)c23)cc1	6	2	.	.	.
CCC(C)Sc1nc2c(c(=O)n1C)SC(C)C2 (stereo unspecified)	52*	-1	-1	1	-4
COc1ccc2ccccc2c1CNC(C)CCc1ccccc1 (stereo unspecified)	-16	20	5	-23	30*
CC(=O)c1ccccc1NC(=O)c1cc(S(=O)(=O)N2CCOCC2)ccc1N1CCCC1	3	0	-3	2	-1
SMILES	D2 PAM-1	D2 ag-1	D2 ag-2	D2 PAM-2	D2 antag
Oc1ccc(-c2nccc(-c3ccc(Cl)cc3)n2)cc1	-1	-1	3	-5	2
Cc1ccc(C(=O)N/C(=C\c2sccc2C)C(=O)NCCCN2CCOCC2)cc1	-9	0	-3	-11	31*
COc1ccc(-n2nc(C(=O)Nc3cc(C)ccn3)c3c4ccccc4n(C)c3c2=O)cc1Cl	-1	1	.	.	.
Cc1cc(N2CCN(c3ccccc3)CC2)n2ncnc2n1	6	0	-2	-2	-7
N#C/C(=C/c1ccc(N2CCOCC2)o1)C(=O)Nc1ccccc1	8	40*	0	-8	9
O=C(c1cc(F)ccc1F)C1CCCN(C(=O)CCN2CCCCO2)C1 (stereo unspecified)	2	1	0	-4	32*
COc1ccc(C)cc1NC(=S)NC(C)c1ccc(OC)c(OC)c1 (stereo unspecified)	-2	1	0	53*	-11
CCOC(=O)C1(CCOc2ccccc2)CCN(Cc2cccc(-n3cccn3)c2)CC1	-20	0	6	-19	-1
Cc1cccn2c(=O)c3cc(C(=O)NCc4ccccc4)c(=N)n(CCOCCO)c3nc12	9	0	.	.	.
CC1=C(C(=O)OC2CCCCCC2)C(c2ccc(Cl)cc2Cl)CC(=O)N1 (stereo unspecified)	9	0	.	.	.
COc1ccccc1CN1C[C@@H]2C[C@@H](c3ccccc3C)N3CCC[C@@]23C1=O	-2	-1	-5	-10	-3
CCN(CC)CCn1c(NC(=O)c2ccc(C(F)(F)F)cc2)nc2ccccc21	-31	-1	-4	-26	88*
C=CCn1c(-c2c(C)nc3cc(C)ccn23)n[nH]c1=S	-1	1	-4	-9	36*
O=C(O)c1ccc(S(=O)(=O)c2ccc3c(c2)C(=O)N(NC(=O)c2ccc(O)cc2)C3=O)cc1	-5	0	-1	-6	-7
CCN(CC)c1nn2c(=O)c(C(=O)NCc3ccccc3Br)cnc2s1	-9	1	.	.	.
O=c1c2ccccc2nnn1CSc1ccc2c(c1)OCCO2	43*	2	-3	10	-4
CCOc1ccccc1NC(=O)c1cccc(NC2=NC3CS(=O)(=O)CC3S2)c1 (stereo unspecified)	3	0	-4	0	0
CCOc1ccc(NC(=O)Cn2c(CCC(=O)O)ccc2-c2ccc(Cl)cc2)cc1	11	0	.	.	.
COC(=O)c1ccccc1NC(=O)N1CCN(C/C=C/c2ccccc2)CC1	-7	0	2	-11	35*
CSc1nsc2nc(=O)c(/C=C3\C(C)=Nc4ccc(C)cc43)c(N)n12	.	1	-5	-5	4
CN(Cc1ccccc1)Cc1c[nH]c2ccccc12	-23	-1	-4	-45	35*
CC(C)n1cnc2c(N(C)c3ccccc3)nc(N(CCN(C)C)Cc3ccccc3)nc21	-18	0	2	-23	34*
CCCCCC[N+](C)(C)CC/C=C1/c2ccccc2Sc2ccc(Cl)cc21	-26	-2	3	-9	75*
CN(C(=O)COC(=O)c1cc(F)c(F)cc1Cl)c1ccccc1	-1	-1	3	-5	32*
